Data as given in PubChem BioAssay (Tox21).
Results filed as inconclusive are left out. The source holds several records for some structures; these can differ, active in one and inactive in another. Activity calls are given as the source filed them. Unless noted, calls follow the shape of the dose curve; as a rule, active = well fitted curve in the direction sought with a large enough effect in the repeat runs; inconclusive = weak or mixed curves; inactive = no such curve, though single readings can be large; an effect the other way counts as inactive or inconclusive.

Columns and labels:
[1] = A CellTox Green Cytotoxicity Assay to monitor cytotoxicity in HepG2 cells - 8 hour (AID 1224890); also: nearly all actives have a fitted effect of over 45% in size; also: potency is read from the fitted curve at half-maximal effect
How it was run: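 Real-time cytotoxicity: fluorescence of a cell-impermeant cyanine dye binding DNA of dead HepG2 cells, measured repeatedly (0–40 h) during compound exposure at 37 C. Cells seeded 600/well with reagent, dosed after 5 h.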

[2] = qHTS assay to identify small molecule antagonists of the estrogen receptor alpha (ER-alpha) signaling pathway using the BG1 cell line in the presence of 0.1 nM 17-beta-estradiol - cell viability counter screen (AID 1259241); also: nearly all actives have a fitted effect of over 40% in size
How it was run: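 Cells were plated and left 24 hr, compounds in DMSO were pinned in, 17beta-estradiol was added to 0.1 nM final, and after 22 hr CellTiter-Fluor reagent was added for 30 min before fluorescence was read.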

[3] = qHTS assay to identify small molecule antagonists of the androgen receptor (AR) signaling pathway using the MDA cell line in the presence of 0.5 nM R1881 - cell viability counter screen (AID 1259242); also: nearly all actives have a fitted effect of over 45% in size
How it was run: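 Live-cell protease activity was measured by CellTiter-Fluor fluorescence after 30 min. Before that, MDA-kb2 MMTV-luciferase cells had 16 hr at 37C without CO2, exposed to test compounds and 0.5 nM R1881 final.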

[4] = biological target: Estrogen receptor (Homo sapiens) (UniProt P03372); assay: qHTS assay to identify small molecule antagonists of the estrogen receptor alpha (ER-alpha) signaling pathway using the BG1 cell line in the presence of 0.1 nM 17-beta-estradiol (AID 1259244); also: nearly all actives have a fitted effect of over 50% in size; also: potency is read from the fitted curve at half-maximal effect
How it was run: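 Luciferase luminescence (ONE-Glo, 30 min at room temperature) was read after 22 hr at 37C exposure to compounds plus 17beta-estradiol at 0.1 nM final. Cells were VM7Luc4E2 with endogenous ER-alpha and an ERE-driven luciferase, pre-cultured 5 days in hormone-depleted medium.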

[5] = qHTS assay to identify small molecule phospholipidosis (PLD) inducers (AID 1259344; active = well fitted curve in the direction sought with a large enough effect; an effect the other way counts as inactive or inconclusive)
How it was run: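 Read-out is LipidTOX Red fluorescence (ex 595/em 615) imaged in HepG2 cells after 24 h compound exposure at 37 C, with Hoechst nuclear counterstain (ex 352/em 461) allowing per-cell normalisation.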

[6] = qHTS assay to identify small molecule HDAC inhibitors - cell viability counter screen (AID 1259365); also: series mostly up to about 92 µM; nearly all actives have a fitted effect of over 50% in size
How it was run: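 Counter screen in wild-type HCT-116 cells: compounds dissolved in DMSO are pin-transferred onto overnight-plated cells and left 2hr at 37C. ATP-based CellTiter-Glo luminescence then measures viable cells.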

[7] = qHTS assay to identify small molecule agonists of the sonic hedgehog signaling (Shh) pathway - cell viability counter screen (AID 1259366); also: nearly all actives have a fitted effect of over 50% in size
How it was run: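 Cells are plated at 2,000 per well and left 4hr at 37C, 5% CO2 before compound addition. After 23hr of treatment, CellTiter-Fluor reagent is added for 1hr at 37C and fluorescence is measured.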

[8] = qHTS assay to identify small molecule antagonists of the sonic hedgehog signaling (Shh) pathway - cell viability counter screen (AID 1259367); also: nearly all actives have a fitted effect of over 55% in size
How it was run: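 Fluorescence read-out (CellTiter-Fluor, 1 hr at 37C) taken after 23 hr compound treatment of 3T3 Gli1-Luc cells stimulated with conditioned medium. Cells were seeded at 2,000 per well and pre-incubated 4 hr.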

[9] = qHTS assay to identify small molecule agonists of the sonic hedgehog signaling (Shh) pathway (AID 1259368; calls by dose curve;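 also: NIH/3T3-derived 3T3Gli1-Luc cells carrying a stable Gli1-driven firefly luciferase reporter; series mostly up to about 92 µM; nearly all actives have a fitted effect of over 15% in size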)
How it was run: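 Luminescence was read after 30 min at room temperature with luciferase reagent. Before that, 3T3Gli1-Luc cells (NIH/3T3 clone, stable Gli1-Luc reporter; 2,000/well) were exposed to compounds for 24 hr at 37C, 5% CO2, compounds being added 4 hr post-plating.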

[10] = qHTS assay to identify small molecule antagonists of the sonic hedgehog signaling (Shh) pathway (AID 1259369; calls by dose curve; also: nearly all actives have a fitted effect of over 45% in size)
How it was run: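 Antagonist mode: compound added to 3T3 Gli1-Luc cells followed by conditioned-medium stimulation, 24 h at 37 C, 5% CO2. Inhibition taken as loss of Gli1-driven luciferase luminescence.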

[11] = biological target: Estrogen receptor beta (Homo sapiens) (UniProt Q92731); assay: qHTS assay to identify small molecule agonists of the estrogen receptor beta (ER-beta) signaling pathway (AID 1259377; active = well fitted activation curve with a large enough effect in the signal ratio in the repeat runs, not every such curve was filed as active; the % refers to the signal ratio)
How it was run: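 Agonist mode cell assay in GripTite HEK293T cells expressing an ER-beta fusion that drives beta-lactamase from an Upstream Activator Sequence; 16 hr compound exposure at 37C, then 2 h LiveBLAzer B/G FRET substrate at room temperature, fluorescence read-out.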

[12] = biological target: Estrogen receptor beta (Homo sapiens) (UniProt Q92731); assay: qHTS assay to identify small molecule antagonists of the estrogen receptor beta (ER-beta) signaling pathway (AID 1259378; active = well fitted inhibition curve with a large enough effect in the signal ratio in the repeat runs, not every such curve was filed as active; the % refers to the signal ratio)
How it was run: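 ER-beta-UAS-bla HEK293T cells in 2% charcoal-stripped FBS medium treated with compound plus 1nM final 17-beta-estradiol for 16 hr at 37C. Beta-lactamase reporter read by FRET substrate fluorescence after 2 hours at room temperature.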

[13] = qHTS assay to identify small molecule agonists of the androgen receptor (AR) signaling pathway in the presence of an antagonist - cell viability counter screen (AID 1259379); also: nearly all actives have a fitted effect of over 25% in size; also: potency is read from the fitted curve at half-maximal effect
How it was run: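 Cytotoxicity counter-screen run in the same wells as the nilutamide-challenged (3.0 µM final) AR agonist assay in MDA-kb2 cells. Compounds tested at 15 concentrations for 16 h, 37 °C without CO2; CellTiter-Fluor fluorescence read.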

[14] = qHTS assay to identify small molecule agonists of the estrogen receptor beta (ER-beta) signaling pathway - cell viability counter screen (AID 1259380); also: nearly all actives have a fitted effect of over 30% in size
How it was run: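 Cell viability counter screen: CellTiter-Glo luminescence (30 min, room temperature) measured in the same wells as the beta-lactamase readout, after 16 hr compound exposure at 37C of ER-beta-bla HEK293T cells in 2% charcoal-stripped FBS medium.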

[15] = qHTS assay to identify small molecule antagonists of the estrogen receptor beta (ER-beta) signaling pathway - cell viability counter screen (AID 1259382); also: series mostly up to about 92 µM; nearly all actives have a fitted effect of over 55% in size
How it was run: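 Cytotoxicity was measured in the same wells by CellTiter-Glo luminescence after 30 min at room temperature. Cells were ER-beta-bla HEK293T in charcoal-stripped serum, given compound together with 1 nM E2 and incubated 16 h at 37C.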

[16] = biological target: Estrogen receptor (Homo sapiens) (UniProt P03372); assay: qHTS assay to identify small molecule agonists of the estrogen receptor alpha (ER-alpha) signaling pathway in the presence of an antagonist (AID 1259383; calls by dose curve; also: top concentration of the series differs between compounds; nearly all actives have a fitted effect of over 15% in size)
How it was run: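 Agonist-mode confirmation run in the presence of 10.0nM (final) ICI-182,780 antagonist. The reporter was ERE-driven luciferase in VM7Luc4E2 cells, grown in charcoal-stripped serum. Cells were exposed to 15-concentration compound series for 22hr, then ONE-Glo luminescence was read.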

[17] = qHTS assay to identify small molecule agonists or antagonists of the thyroid stimulating hormone receptor (TSHR) signaling pathway - wild type cell line counter screen (AID 1259384; calls by dose curve)
How it was run: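 Wild-type Hek293 cells, 800/well, 18 h at 37C, then compound with Ro20-1724 for 30 min RT. cAMP by HTRF (cAMP-d2/anti-cAMP cryptate), 1 h RT, fluorescence read. 15 concentrations, triplicates.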

[18] = qHTS assay to identify small molecule HDAC inhibitors (AID 1259364); also: top concentration of the series differs between compounds; nearly all actives have a fitted effect of over 45% in size
How it was run: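 Luminescence read after 30 min room-temperature HDAC-Glo incubation measures cellular class I/II HDAC activity. Compounds were applied for 2 hr at 37 C to HCT-116 wild-type cells seeded the day before.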

[19] = biological target: Androgen receptor (Homo sapiens) (UniProt P10275); assay: qHTS assay to identify small molecule antagonists of the androgen receptor (AR) signaling pathway using the MDA cell line in the presence of 0.5 nM R1881 (AID 1259243); also: nearly all actives have a fitted effect of over 50% in size
How it was run: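 Luminescent reporter readout (ONE-Glo, 30 min, room temperature) after 16 hr co-treatment of MDA-kb2 cells with test compounds and 0.5 nM R1881 final, at 37C without CO2. The MMTV-driven luciferase responds to both AR and GR.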

[20] = biological target: Androgen receptor (Homo sapiens) (UniProt P10275); assay: qHTS assay to identify small molecule agonists of the androgen receptor (AR) signaling pathway in the presence of an antagonist (AID 1259381; calls by dose curve; also: nearly all actives have a fitted effect of over 15% in size)
How it was run: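 Agonist-mode confirmation run against 3.0 uM final nilutamide: compounds titrated at 15 concentrations onto MDA-kb2 MMTV-luciferase reporter cells. Luminescence measured with ONE-Glo following 16 hr incubation, 37C, 0% CO2.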

Measured: Potency

Sequence of Estrogen receptor beta (Homo sapiens) (Q92731 whole entry, looked up, the tested form may be a part): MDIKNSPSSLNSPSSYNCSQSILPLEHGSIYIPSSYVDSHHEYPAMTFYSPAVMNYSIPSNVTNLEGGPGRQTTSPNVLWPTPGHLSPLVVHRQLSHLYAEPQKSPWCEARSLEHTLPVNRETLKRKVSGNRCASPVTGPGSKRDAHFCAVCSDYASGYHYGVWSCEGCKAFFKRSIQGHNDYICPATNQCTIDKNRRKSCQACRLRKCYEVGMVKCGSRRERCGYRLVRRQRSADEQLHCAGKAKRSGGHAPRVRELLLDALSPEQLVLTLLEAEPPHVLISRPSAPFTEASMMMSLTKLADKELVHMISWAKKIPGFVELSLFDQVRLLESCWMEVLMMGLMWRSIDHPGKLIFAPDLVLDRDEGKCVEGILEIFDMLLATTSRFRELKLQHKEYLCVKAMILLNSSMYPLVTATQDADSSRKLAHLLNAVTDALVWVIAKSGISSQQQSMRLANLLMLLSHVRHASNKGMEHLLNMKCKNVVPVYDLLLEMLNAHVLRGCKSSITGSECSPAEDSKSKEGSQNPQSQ
Sequence of Estrogen receptor (Homo sapiens) (P03372 whole entry, looked up): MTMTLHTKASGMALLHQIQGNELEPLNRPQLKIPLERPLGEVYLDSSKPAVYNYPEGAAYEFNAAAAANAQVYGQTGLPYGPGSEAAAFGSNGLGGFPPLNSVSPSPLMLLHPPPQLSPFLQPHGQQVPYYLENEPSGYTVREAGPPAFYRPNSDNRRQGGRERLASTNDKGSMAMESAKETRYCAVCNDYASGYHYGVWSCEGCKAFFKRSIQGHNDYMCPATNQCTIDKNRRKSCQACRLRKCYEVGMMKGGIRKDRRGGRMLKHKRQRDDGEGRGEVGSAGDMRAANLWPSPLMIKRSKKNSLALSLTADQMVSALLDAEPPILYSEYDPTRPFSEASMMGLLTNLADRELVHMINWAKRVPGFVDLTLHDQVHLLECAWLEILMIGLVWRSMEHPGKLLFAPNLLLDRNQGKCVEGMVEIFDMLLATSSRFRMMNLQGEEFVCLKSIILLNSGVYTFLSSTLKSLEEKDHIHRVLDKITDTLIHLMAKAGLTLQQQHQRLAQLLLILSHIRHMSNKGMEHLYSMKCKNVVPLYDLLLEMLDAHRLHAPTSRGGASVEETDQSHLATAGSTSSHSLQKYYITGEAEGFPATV
Sequence of Androgen receptor (Homo sapiens) (P10275 whole entry, looked up): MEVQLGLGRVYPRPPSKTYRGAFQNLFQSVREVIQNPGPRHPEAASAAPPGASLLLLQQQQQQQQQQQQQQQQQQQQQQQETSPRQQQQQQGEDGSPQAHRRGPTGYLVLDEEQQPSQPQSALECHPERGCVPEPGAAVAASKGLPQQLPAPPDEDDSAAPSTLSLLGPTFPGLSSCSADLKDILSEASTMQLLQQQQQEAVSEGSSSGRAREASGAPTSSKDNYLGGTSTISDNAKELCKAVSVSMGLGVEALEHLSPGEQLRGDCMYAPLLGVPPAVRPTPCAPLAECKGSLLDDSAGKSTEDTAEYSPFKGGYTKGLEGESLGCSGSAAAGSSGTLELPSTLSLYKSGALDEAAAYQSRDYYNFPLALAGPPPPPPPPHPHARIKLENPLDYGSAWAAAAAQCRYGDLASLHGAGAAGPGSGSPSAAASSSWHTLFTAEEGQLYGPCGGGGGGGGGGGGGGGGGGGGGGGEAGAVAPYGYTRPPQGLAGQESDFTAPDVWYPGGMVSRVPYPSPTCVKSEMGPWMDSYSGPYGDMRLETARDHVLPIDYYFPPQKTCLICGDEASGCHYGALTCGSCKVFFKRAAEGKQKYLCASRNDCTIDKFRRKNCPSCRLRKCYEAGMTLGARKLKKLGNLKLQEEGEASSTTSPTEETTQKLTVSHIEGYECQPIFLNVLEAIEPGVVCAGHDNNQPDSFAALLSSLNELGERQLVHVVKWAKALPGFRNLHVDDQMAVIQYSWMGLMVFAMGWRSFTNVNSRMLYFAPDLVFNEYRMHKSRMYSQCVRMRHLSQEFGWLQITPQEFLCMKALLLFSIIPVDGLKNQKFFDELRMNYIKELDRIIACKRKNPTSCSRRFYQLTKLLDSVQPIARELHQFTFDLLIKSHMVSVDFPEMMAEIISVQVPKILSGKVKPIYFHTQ

O=C(O)COc1ccccc1
not listed: [18] | [19] | [20]
inactive: all other assays above

CCCOC(=O)c1ccccc1C(=O)OCCC
not listed: [5] | [10] | [11] | [12] | [17] | [19] | [20]
inactive: all other assays above

CNC(=O)O/N=C/C(C)(C)SC
not listed: [5] | [11] | [12] | [14] | [17] | [19] | [20]
inactive: all other assays above

CC(C)(C)C(=O)CCl
not listed: [5] | [7] | [17]
inactive: all other assays above

CCSC(=O)N1CCCCCC1
not listed: [5] | [18] | [19] | [20]
inactive: all other assays above

O=[N+]([O-])c1cc([As](=O)(O)O)ccc1O
not listed: [10] | [14] | [18] | [19] | [20]
inactive: all other assays above

Nc1ccc([As](=O)(O)O)cc1
not listed: [7] | [17] | [19] | [20]
inactive: all other assays above

Cc1cc(O)ccc1Cl
not listed: [7] | [17] | [18] | [19] | [20]
inactive: all other assays above

O=C/C=C/c1ccccc1
not listed: [7] | [11] | [12] | [18] | [19] | [20]
inactive: all other assays above

CNC(=O)O/N=C/C(C)(C)S(C)(=O)=O
not listed: [5] | [10] | [14] | [17]
inactive: all other assays above

O=C(O)CCCc1ccc(N(CCCl)CCCl)cc1
not listed: [7] | [11] | [12] | [14] | [18] | [19] | [20]
inactive: all other assays above

CCCCC(CC)C(=O)Cl (stereo unspecified)
not listed: [5] | [10] | [18] | [19] | [20]
inactive: all other assays above

N#Cc1ccccn1
not listed: [5] | [14] | [17] | [19] | [20]
inactive: all other assays above

C=C(C)C(=O)OCC(CC)CCCC (stereo unspecified)
55.5 µM (active) and inactive: [13]
22.1 µM (active) and inactive: [4]
not listed: [5] | [10] | [14] | [18] | [19] | [20]
inactive: all other assays above

CC(C)c1cccc(C(C)C)c1O
43.6 µM (active) and inactive: [1]
not listed: [17]
inactive: all other assays above

ClC(Cl)c1ccccc1
not listed: [5] | [7] | [10] | [11] | [12] | [17] | [19] | [20]
inactive: all other assays above

C=CC#N
not listed: [5] | [14] | [19] | [20]
inactive: all other assays above
